Sampled rows, rich in hits. Any-hit rate of the full collection: about 6.6%.
BoNT F protease: inhibitors of Botulinum neurotoxin F light chain protease | AID 588497 | inhibition, % at 10 µM | 0.22% of 360,000 active | Multiplex microsphere protease cleavage assay, flow cytometry; in the data active means inhibition above about 35%, passing the limit was not always enough; inconclusive means no clear call, values can overlap the other calls; further: plate controls were buffer without enzyme for full effect and enzyme alone for no effect
Anthrax LF inh2: anthrax lethal factor protease inhibition. P15917. multiplex microsphere protease cleavage assay, LF. inhibition, % at 10 µM. 0.12% of 360,000 active. AID 588501; further: plate controls were buffer without enzyme for full effect and enzyme alone for no effect
BoNT-A LC inh2: blocks Botulinum neurotoxin A light chain protease. 0.17% of 360,000 active. inhibition, % at 10 µM. multiplex microsphere protease substrate cleavage, flow cytometry; further: plate controls were buffer without enzyme for full effect and enzyme alone for no effect
FBA Mtb inh: inhibits M. tuberculosis FBA enzyme; P9WQA3; purified M. tuberculosis FBA, fluorescence read-out; inhibition, % at 1 µM; 2.3% of 360,000 active; in the data active means inhibition above about 27%;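 further: 0% = vehicle and 100% = reference inhibitor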
Target sequence (P9WQA3 whole entry, looked up): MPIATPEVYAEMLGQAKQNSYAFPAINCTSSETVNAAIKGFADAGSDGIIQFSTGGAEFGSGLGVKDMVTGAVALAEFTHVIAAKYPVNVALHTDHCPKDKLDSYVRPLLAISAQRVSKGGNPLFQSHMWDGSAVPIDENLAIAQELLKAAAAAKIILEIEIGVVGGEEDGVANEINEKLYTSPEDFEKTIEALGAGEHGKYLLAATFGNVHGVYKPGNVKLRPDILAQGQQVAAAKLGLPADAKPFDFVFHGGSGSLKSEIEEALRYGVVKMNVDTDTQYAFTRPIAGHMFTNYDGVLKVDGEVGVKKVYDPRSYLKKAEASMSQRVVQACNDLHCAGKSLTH
Autofluor counter: counter-screen for toxin protease inhibitors: compound fluorescence | AID 624483 | fluorescence intensity (concentration not given with the values) | 3.1% of 360,000 active | compound autofluorescence counterscreen, microsphere flow cytometry; hits give high values; in the data active means fluorescence intensity above about 16000; inconclusive means no clear call, values can overlap the other calls
GDH-TPI counter-1: GDH-TPI coupled enzyme inhibition counter-screen; GDH-TPI coupled enzyme counterscreen, NADH absorbance; inhibition, % at 4.8 µM; 1.2% of 360,000 active; AID 588335; in the data active means inhibition above about 30%;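 further: 0% = DMSO wells and 100% = wells lacking the enzyme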
Mtb FBA inh conf: confirmation of M. tuberculosis fructose-bisphosphate aldolase inhibitors | shares compounds with FBA Mtb inh | inhibition, % at 1 µM | 78% of 5,600 active | purified M. tuberculosis FBA, fluorescence read-out | AID 651616; in the data active means inhibition above about 27%;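 further: 0% = vehicle wells and 100% = reference inhibitor wells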
GDH-TPI counter-2: inhibits GDH-TPI coupling enzymes, flagging Mtb FBA hits. shares compounds with FBA Mtb inh. GDH-TPI coupled enzyme counterscreen, fluorescence. inhibition, % at 1 µM. 81% of 5,600 active. AID 652141; in the data active means inhibition above about 10%
The depositor's hits bear a star. Unless noted, no stated cut-off is given here; in the data, active means inhibition above about 30%; inconclusive means no clear call, values can overlap the other calls; inactive means below that.

`O=C(NCc1ccc(Cl)cc1)c1cc([N+](=O)[O-])ccc1Cl` gave BoNT F protease -3.3, Anthrax LF inh2 0.0, BoNT-A LC inh2 -0.2, FBA Mtb inh 2.8, Autofluor counter 1942 and GDH-TPI counter-1 7.3.
For CC(=O)NS(=O)(=O)c1ccc(NC(=O)c2cc(-c3ccc(C)c(C)c3)nc3ccccc23)cc1 the results were BoNT F protease 9.6, Anthrax LF inh2 0.7, BoNT-A LC inh2 -0.2, FBA Mtb inh 3.0, Autofluor counter 4882 and GDH-TPI counter-1 24.6.
CC(C)OC(=O)c1cc2c(ccn2-c2ccc(F)cc2)n1CC(=O)N1CCN(C(=O)c2ccco2)CC1 was read as BoNT F protease -9.6, Anthrax LF inh2 -15.7, BoNT-A LC inh2 -0.3, FBA Mtb inh 36.4*, Autofluor counter 6403, GDH-TPI counter-1 13.2, Mtb FBA inh conf active and GDH-TPI counter-2 active.
Screening O=C(COc1ccc2c3c(c(=O)oc2c1)CCCC3)N[C@@H](Cc1ccccc1)C(=O)O returned BoNT F protease -6.7, Anthrax LF inh2 -5.6, BoNT-A LC inh2 -0.5, FBA Mtb inh 59.4*, Autofluor counter 4224, GDH-TPI counter-1 10.4, Mtb FBA inh conf 6.6 and GDH-TPI counter-2 -0.8.
O=C(CNC1CCCCC1)Nc1cc(S(=O)(=O)N2CCOCC2)ccc1Cl was read as BoNT F protease -3.7, Anthrax LF inh2 -2.3, BoNT-A LC inh2 -1.1, FBA Mtb inh 105.9*, Autofluor counter 3483, GDH-TPI counter-1 3.1, Mtb FBA inh conf active and GDH-TPI counter-2 active.
For CC1=C(C(=O)OCCOC(C)C)C(c2cccnc2)C2=C(CCCC2=O)N1 (centres undefined) the results were BoNT F protease -16.8, Anthrax LF inh2 -0.1, BoNT-A LC inh2 -0.3, FBA Mtb inh 31.4*, Autofluor counter 3871, GDH-TPI counter-1 3.7, Mtb FBA inh conf active and GDH-TPI counter-2 active.
`COc1ccc(CN(C)C(=O)c2[nH]c(C)c(C(C)=O)c2C)cc1F` gave BoNT F protease -25.4, Anthrax LF inh2 -3.7, BoNT-A LC inh2 -6.9, FBA Mtb inh 1.8, Autofluor counter 3246 and GDH-TPI counter-1 6.0.
For O=C(O)c1nc(N2CCCCC2)ncc1Cl the results were BoNT F protease -9.0, Anthrax LF inh2 -2.7, BoNT-A LC inh2 -1.1, FBA Mtb inh 3.9, Autofluor counter 2505 and GDH-TPI counter-1 10.7.
For Cc1ccc(NC(=O)C2CCN(c3cnccn3)CC2)cc1 the results were BoNT F protease -1.6, Anthrax LF inh2 -5.1, BoNT-A LC inh2 -0.3, FBA Mtb inh 2.7, Autofluor counter 4756 and GDH-TPI counter-1 -1.9.
COc1ccccc1C1C2=C(CC(C)(C)CC2=O)N(CC(=O)O)C2=C1C(=O)CC(C)(C)C2 was read as BoNT F protease inconclusive, Anthrax LF inh2 15.2, BoNT-A LC inh2 -1.0, FBA Mtb inh 23.4, Autofluor counter 3348 and GDH-TPI counter-1 8.1.
Cn1c2ccccc2c(=O)c2ccc(NCCc3cccs3)cc21 was read as BoNT F protease 13.6, Anthrax LF inh2 4.8, BoNT-A LC inh2 5.2, FBA Mtb inh 108.8*, Autofluor counter 3585, GDH-TPI counter-1 30.4, Mtb FBA inh conf 4.7 and GDH-TPI counter-2 -0.7.
Screening O=C(NCC1CC1)c1ccc(-c2cn[nH]c2)c2ccoc12 returned BoNT F protease -1.4, Anthrax LF inh2 -5.2, BoNT-A LC inh2 0.1, FBA Mtb inh 27.3*, Autofluor counter 3815, GDH-TPI counter-1 6.2, Mtb FBA inh conf 42.7* and GDH-TPI counter-2 31.1*.
Screening O=C(O)CCc1ccc(-c2ccccc2)n1CC1CCCO1 (centres undefined) returned BoNT F protease 4.6, Anthrax LF inh2 -1.6, BoNT-A LC inh2 -0.6, FBA Mtb inh 36.9*, Autofluor counter 4790, GDH-TPI counter-1 -0.8, Mtb FBA inh conf 133.4* and GDH-TPI counter-2 118.5*.
`Nn1c(SCC(=O)Nc2nnc(-c3ccccc3)o2)nnc1C1CC1` gave BoNT F protease 3.2, Anthrax LF inh2 -1.4, BoNT-A LC inh2 1.4, FBA Mtb inh 44.9*, Autofluor counter inconclusive, GDH-TPI counter-1 7.8, Mtb FBA inh conf -0.6 and GDH-TPI counter-2 -2.2.
Screening CCOC(=O)c1c(NC(=O)Cn2nnc(-c3ccccc3Cl)n2)sc(C)c1C returned BoNT F protease -6.4, Anthrax LF inh2 4.6, BoNT-A LC inh2 -0.3, FBA Mtb inh 109.5*, Autofluor counter 2118, GDH-TPI counter-1 9.8, Mtb FBA inh conf 0.4 and GDH-TPI counter-2 -5.3.
For Cc1nc2sc3c(c2c(=O)n1N)CCC3 the results were BoNT F protease -1.4, Anthrax LF inh2 -1.4, BoNT-A LC inh2 -0.6, FBA Mtb inh -4.9, Autofluor counter 4292 and GDH-TPI counter-1 -12.3.
`Cc1nc2ccc(Cc3ccc4nc(C)[nH]c4c3)cc2[nH]1` gave BoNT F protease 9.7, Anthrax LF inh2 -8.3, BoNT-A LC inh2 -0.1, FBA Mtb inh 1.1, Autofluor counter 3092 and GDH-TPI counter-1 2.6.
Screening COc1ccc(C2Nc3ccccc3C(=O)N2C2CCCCC2)cc1 (centres undefined) returned BoNT F protease -3.9, Anthrax LF inh2 1.4, BoNT-A LC inh2 -0.9, FBA Mtb inh 85.2*, Autofluor counter 4409, GDH-TPI counter-1 0.6, Mtb FBA inh conf 1.3 and GDH-TPI counter-2 -0.3.
`CCC(=NCCN1CCOCC1)c1c(O)n(C2CCCCC2)c(=O)[nH]c1=O` gave BoNT F protease 8.6, Anthrax LF inh2 -1.5, BoNT-A LC inh2 0.6, FBA Mtb inh 1.6, Autofluor counter 5537 and GDH-TPI counter-1 -7.1.
COCCNC(=O)c1sc2ncn(CC(=O)Nc3ccc(C)c(Cl)c3)c(=O)c2c1C was read as BoNT F protease -6.1, Anthrax LF inh2 0.9, BoNT-A LC inh2 0.2, FBA Mtb inh 4.4, Autofluor counter 2017 and GDH-TPI counter-1 9.1.
`CCN(CC)C(=O)CSc1nc2c(sc(=S)n2-c2ccccc2)c(=O)[nH]1` gave BoNT F protease 1.4, Anthrax LF inh2 -3.8, BoNT-A LC inh2 1.1, FBA Mtb inh -2.2, Autofluor counter 4842 and GDH-TPI counter-1 13.7.
O=C(NC1CCN(S(=O)(=O)c2ccccc2)CC1)c1ccc(F)cc1 was read as BoNT F protease inconclusive, Anthrax LF inh2 -9.0, BoNT-A LC inh2 1.1, FBA Mtb inh 1.5, Autofluor counter 3949 and GDH-TPI counter-1 -3.9.
CCS(=O)(=O)Nc1c(C)n(C)n(-c2ccccc2)c1=O was read as BoNT F protease -1.0, Anthrax LF inh2 1.3, BoNT-A LC inh2 -0.3, FBA Mtb inh -0.2, Autofluor counter 8366 and GDH-TPI counter-1 7.4.
CCN(C(=O)Cc1c(C(=O)O)[nH]c2ccccc12)c1ccc(OC)cc1 was read as BoNT F protease -3.8, Anthrax LF inh2 2.9, BoNT-A LC inh2 0.9, FBA Mtb inh -1.3, Autofluor counter 4496 and GDH-TPI counter-1 -5.1.
